SMILES strings stand for the structures. Several values for one entry are separate records, joined by “and”; a condition that tells them apart may be missing. Equal entries are not always repeated. About 2,600 (16%) of roughly 16,000 compounds were called active. Another 20% or so got no clear call; they are omitted. Not all results are given here. A number with no mark means an inactive call. Calls come from the whole dose curve; as a rule, active = well fitted curve in the direction sought with a large enough effect; inconclusive = small, poorly fitted or top-dose-only effect, or effect the other way; inactive = no such curve, though single readings can be large or run the other way.

Consider 62 compounds from PubChem BioAssay AID1851 (National Center for Advancing Translational Sciences (NCATS), 2009).
% is set by controls: 0 for no effect and ±100 for the full control effect.

For this assay, the target named is Cytochrome P450 2D6 (Homo sapiens) (UniProt P10635). Put plainly: Cytochrome panel assay with activity outcomes. As to conditions: recombinant CYP, pro-luciferin dealkylation, luminescence, p450-cyp2d6; series mostly up to 57.1 µM.
Cytochrome P450 2D6 (Homo sapiens), sequence (P10635 whole entry, looked up): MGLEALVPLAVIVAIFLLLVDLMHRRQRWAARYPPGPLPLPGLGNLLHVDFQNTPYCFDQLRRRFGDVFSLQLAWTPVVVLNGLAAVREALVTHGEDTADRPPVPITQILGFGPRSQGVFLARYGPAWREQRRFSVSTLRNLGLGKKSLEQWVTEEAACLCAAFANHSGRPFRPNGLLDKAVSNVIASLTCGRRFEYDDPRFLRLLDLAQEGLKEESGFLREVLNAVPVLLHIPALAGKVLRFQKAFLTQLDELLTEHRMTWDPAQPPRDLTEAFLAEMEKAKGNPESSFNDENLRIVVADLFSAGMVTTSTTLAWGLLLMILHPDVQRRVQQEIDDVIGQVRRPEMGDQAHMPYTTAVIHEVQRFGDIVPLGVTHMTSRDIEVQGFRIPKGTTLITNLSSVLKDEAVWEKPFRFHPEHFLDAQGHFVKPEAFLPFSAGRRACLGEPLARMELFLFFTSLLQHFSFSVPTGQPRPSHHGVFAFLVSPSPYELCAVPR
On to `Cc1ccc(CNC(=O)C2(NC(=O)Nc3ccc(C)cc3)CCCCC2)cc1`, for which the AC50 (commonly the concentration giving half of the maximal activity seen) is “inactive”. On the same count and under the same terms, next, `N#C/C(=C\c1ccccc1)c1nc2ncccc2[nH]1`: “inactive”. Consider `Cc1ncc(CSC(=N)N)n1Cc1ccccc1`, for which the activity, negative = inhibition is -11.5% [at 11.4 µM].

For `O=c1cc(-c2ccccc2)[nH]c2nc(Cl)ccc12`, the AC50 entry was “inactive”. On the same count and under the same terms, next, `O=C(CCNS(=O)(=O)c1cccs1)N1CCCCCC1`: “inactive”. `Cc1ccc(OCC(=O)NNC(=O)CCC(=O)Nc2ccc(C)cc2C)cc1`: the AC50 entry is “inactive”. Same read-out and setting: next, `CCOC(=O)N1CCN(C(=O)c2ccc(Cl)c(S(=O)(=O)N3CCOCC3)c2)CC1`: “inactive”.

Regarding `O=C(CS(=O)c1cccc(C(F)(F)F)c1)Nc1ccccc1Cl` (configuration not stated), the AC50 result was “inactive”.

Take `O=C(O)c1[nH]c2c([N+](=O)[O-])cc([N+](=O)[O-])cc2c1C(=O)O`: the activity, negative = inhibition was 11.1% [at 11.4 µM]. On to `CC(=O)N1CCN(C(=O)CC2OC(=O)c3ccccc32)CC1` (configuration not stated), for which the AC50 result was “inactive”. Consider `COc1ccc(CNc2cc(-c3ccccc3CN(C)C)ncn2)c(OC)c1`, for which the AC50 was 12.6 µM (active). Still for that read-out and setting: then `COc1cc(C2C(C(=O)c3cccs3)=C(O)C(=O)N2Cc2ccco2)cc(OC)c1OC` (configuration not stated), with “inactive”. Still for that read-out and setting: then `CN(C)C(=O)CSC1c2ccccc2C(=O)N1c1ccccc1` (configuration not stated), with “inactive”. The same measure, in the same setting: next, `C[C@@](N)(Cc1ccc(O)cc1)C(=O)O`: “inactive”. `CCOc1ncccc1C(=O)OCC(=O)Nc1cc(C)ccc1C`: the AC50 entry is “inactive”. On to `COc1ccc(OC)c2[nH]c(=O)c(CCNC(=O)c3ccc(S(=O)(=O)N(C)C)cc3)cc12`, for which the AC50 entry was “inactive”.

For `CS(=O)(=O)N1CCC[C@@]2(CCN(c3ncccn3)C2)C1`, the AC50 entry is “inactive”.

Regarding `COc1ccc(NC(=O)N2CCCC3(CCN(C(=O)c4cc(C(F)(F)F)cc(C(F)(F)F)c4)CC3)C2)cc1`, the AC50 entry is “inactive”.

`O=C1C2CCCN2C(c2ccccc2F)N1c1ccc(Cl)cc1` (configuration not stated): the AC50 result was “inactive”. On to `C/C(=N/NC(=O)Cc1cccn1C)c1ccccc1`, for which the AC50 result was “inactive”. With `CON(C)C(=O)c1nnc2c3ccccc3n(S(=O)(=O)c3ccc(C)cc3)c2n1`, the activity, negative = inhibition is -3.04% [at 11.4 µM] and -5.32% [at 11.4 µM].

As for `Cc1cccn2c(/C=N/OCc3cccc(F)c3)c(-c3ccc(Cl)cc3)nc12`, the AC50 entry is “inactive”. Still for that read-out and setting: then `CN1c2ccccc2C(O)=C(C(=O)Nc2ccccc2)S1(=O)=O`, with “inactive”; and `CNC(=O)Oc1ccc2c(c1)[C@@]1(C)CCN(C)[C@@H]1N2C`, with 1.26 µM (active) and 631 nM (active). On to `CCc1cccc2c(C=C(C#N)C#N)cn(CC(=O)N3CCCCC3)c12`, for which the AC50 result was “inactive”. Take `CS(=O)(=O)c1ccc([C@H](O)[C@H](CO)NC(=O)C(Cl)Cl)cc1`: the activity, negative = inhibition was -2.23% [at 25.6 µM].

For `O=C1[C@H]2[C@H]3[C@H](O)[C@H](O)C/C(=N/OCc4ccccc4)[C@@H]3CC[C@@H]2C(=O)N1C[C@@H]1CCCO1`, the activity, negative = inhibition is 10% [at 11.4 µM]. As to `O=C(O)CSc1ccn(Cc2ccccc2)c1`, the activity, negative = inhibition was 9% [at 11.4 µM]. Same read-out and setting: next, `NS(=O)(=O)c1cc(C(=O)O)c(O)c2ccccc12`: 0.979% [at 11.4 µM]. For the compound `CCOC(=O)C1CCCN(c2ncnc3c2cnn3-c2cccc(C)c2)C1` (configuration not stated), the AC50 entry was “inactive”.

As to `CC(=O)NCCNc1nc(-c2ccccc2Cl)nc2ccccc12`, the AC50 is 12.6 µM (active).

`CCCn1nnnc1-c1cc(Cl)cc(Cl)c1`: the AC50 result is “inactive”. Still for that read-out and setting: next, `O=C(Nc1ncc(Cc2cc(Cl)ccc2Cl)s1)c1ccc([N+](=O)[O-])cc1`: “inactive”. On the same count and under the same terms, then `CN(c1ccc(C(=O)NCc2ccccn2)cc1)S(C)(=O)=O`, with “inactive”; and `CS(=O)(=O)N1CCC2(CCN(C(=O)Nc3cccc(F)c3)CC2)CC1`, with “inactive”; and `CCn1c(N2CCN(C(=O)Nc3ccc(F)cc3)CC2)nc2ccccc21`, with “inactive”. Same read-out and setting: next, `CCOC(=O)c1c(C)[nH]c(C(=O)OCC(=O)NC2CCS(=O)(=O)C2)c1C` (configuration not stated): “inactive”; `CN1CCN(c2ncc3nc(-c4ccc(F)cc4)c(=O)n(C4CC4)c3n2)CC1`: “inactive”; `N#Cc1cccc(-c2nc(Nc3ccncc3)c3ccccc3n2)c1`: “inactive”. For the compound `COc1ccc(/C(O)=C2/C(=O)C(=O)N(Cc3cccnc3)C2c2ccco2)cc1OC` (configuration not stated), the AC50 result was “inactive”. Still for that read-out and setting: next, `COCCCNC(=O)C(=O)N/N=C/c1ccc(OCC(=O)Nc2cccc(Cl)c2C)c(OC)c1`: “inactive”; `COc1ccc2c(c1)c(=O)oc1c(C)c(OCC(=O)N3CCc4ccccc4C3)ccc12`: “inactive”.

Regarding `COc1ccccc1-c1cc(-n2ccnc2)ncn1`, the AC50 was 12.6 µM (active). For `COCCn1c(=O)cnc2cnc(Oc3ccc(OC)cc3)nc21`, the AC50 entry is “inactive”. For `CCOC(=O)C1CCCN(C(=O)c2cc3nc(-c4ccc5c(c4)OCO5)cc(C(F)(F)F)n3n2)C1` (configuration not stated), the AC50 entry was “inactive”. The same measure, in the same setting: next, `O=C(O)c1ccc2c3c1cccc3c(=O)n1c3ccccc3nc21`: 15.8 µM (active); `O=C(CCS(=O)(=O)c1cccs1)N1CCN(c2ccc(F)cc2)CC1`: 20 µM (active); `FC(F)(F)c1ccccc1-c1nc(NCc2cccnc2)c2ccccc2n1`: 15.8 µM (active). For the compound `COc1ccccc1S(=O)(=O)Nc1ccc(-c2nnc3n2CCCCC3)cc1`, the AC50 result was “inactive”. As for `Cc1onc(-c2ccccc2Cl)c1C(=O)Nc1nnc(Cc2ccc(Cl)cc2)s1`, the AC50 entry is “inactive”. On the same count and under the same terms, next, `CN(C)c1ccc(-c2nc(NCc3cccnc3)c3ccccc3n2)cc1`: 7.94 µM (active); `OC[C@@H]1NC[C@@H](O)[C@H]1O`: “inactive”.

As for `C/C(=N/O)c1ccc2cc(Br)c3ccccc3c2c1`, the half-maximal activity concentration (AC50) was 0.0251 µM (active).

For the compound `N#Cc1cccc(-c2nccc(NCc3ccccc3)n2)c1`, the AC50 is 7.94 µM (active). In the case of `Cc1nc2ccccc2nc(C)c1=NO`, the AC50 entry was “inactive”. Turning to `Clc1ccc(Cn2c(-c3cccnc3Cl)nc3ccccc32)c(Cl)c1`, the AC50 was 7.94 µM (active).

Consider `CCCSc1nc(SCC(=O)NCc2ccccc2)c2c3c(sc2n1)COC(C)(CC)C3` (configuration not stated), for which the AC50 result was “inactive”. On the same count and under the same terms, next, `O=S(=O)(NCCCCCCc1ccccc1)c1cccc2c(Cl)cccc12`: “inactive”; `Cn1cc(-c2nc3cncnc3n(C3CC3)c2=O)c2ccccc21`: “inactive”. Same read-out and setting: next, `Clc1ccccc1CNCC1CCC(CNCc2ccccc2Cl)CC1` (configuration not stated): 12.6 µM (active); `COC(=O)c1cccc(NC(=O)/C=C/c2cccc([N+](=O)[O-])c2)c1`: “inactive”; `O=P(Cc1cc[n+]([O-])cc1)(c1ccccc1)c1ccccc1`: “inactive”.
